# PubChem BioAssay AID1159580 (chemical genetic matrix, 2015)
# The campaign covered roughly 5,500 compounds. About 2,000 (36%) were called active. About 18% were inconclusive and are not listed. This is one part of the list. Unmarked numbers belong to inactive results. Rule as the data show it: active = normalized growth mostly below about 0.91 (no sharp cut-off); inconclusive = no clear call, values can overlap the other calls; inactive = mostly above about 0.92.
# Test: chemical genetic growth profiling, strain panel (AID 1159580);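 also: tested at 20 µM; growth read once vehicle control cultures reached saturation at 30 °C; 1 = growth at the plate median or of vehicle wells; lower values mean less growth of the strain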
# Details: growth OD
smiles,measurement,setting,value
CCCCOc1ccc(CC(=O)NO)cc1,normalized growth,"S. cerevisiae deletion strains, locus YJR043C, strain POL32, hits give low values",0.968
same,normalized growth,"S. cerevisiae deletion strains, locus YJR066W, strain TOR1, hits give low values",0.976
same,normalized growth,"S. cerevisiae deletion strains, locus YJR075W, strain HOC1, hits give low values",0.977
same,normalized growth,"S. cerevisiae deletion strains, locus YKL009W, strain mrt4, hits give low values",1.01
same,normalized growth,"S. cerevisiae deletion strains, locus YKL068W, hits give low values",0.999
same,normalized growth,"S. cerevisiae deletion strains, locus YKL085W, strain MDH1 (second series), hits give low values",0.998
same,normalized growth,"S. cerevisiae deletion strains, locus YKL085W, strain MDH1, hits give low values",0.998
same,normalized growth,"S. cerevisiae deletion strains, locus YKL160W, strain elf1, hits give low values",0.984
same,normalized growth,"S. cerevisiae deletion strains, locus YKL190W, strain CNB1, hits give low values",0.994
same,normalized growth,"S. cerevisiae deletion strains, locus YKR001C, strain vps1, hits give low values",0.831 (active)
same,normalized growth,"S. cerevisiae deletion strains, locus YKR026C, strain gcn3, hits give low values",0.991
same,normalized growth,"S. cerevisiae deletion strains, locus YKR091W, strain srl3, hits give low values",0.996
same,normalized growth,"S. cerevisiae deletion strains, locus YLL001W, strain dnm1, hits give low values",0.986
same,normalized growth,"S. cerevisiae deletion strains, locus YLL026W, hits give low values",0.981
same,normalized growth,"S. cerevisiae deletion strains, locus YLL041C, strain sdh2, hits give low values",0.985
same,normalized growth,"S. cerevisiae deletion strains, locus YLR027C, strain aat2, hits give low values",0.97
same,normalized growth,"S. cerevisiae deletion strains, locus YLR039C, strain RIC1, hits give low values",0.731
same,normalized growth,"S. cerevisiae deletion strains, locus YLR058C, strain SHM2, hits give low values",1
same,normalized growth,"S. cerevisiae deletion strains, locus YLR102C, strain apc9, hits give low values",1.01
same,normalized growth,"S. cerevisiae deletion strains, locus YLR113W, strain HOG1, hits give low values",0.963
same,normalized growth,"S. cerevisiae deletion strains, locus YLR221C, strain rsa3, hits give low values",0.963
same,normalized growth,"S. cerevisiae deletion strains, locus YLR258W, strain gsy2, hits give low values",0.984
same,normalized growth,"S. cerevisiae deletion strains, locus YLR262C, strain YPT6 (second series), hits give low values",0.847 (active)
same,normalized growth,"S. cerevisiae deletion strains, locus YLR262C, strain YPT6, hits give low values",0.738
same,normalized growth,"S. cerevisiae deletion strains, locus YLR268W, strain sec22, hits give low values",0.983
same,normalized growth,"S. cerevisiae deletion strains, locus YLR320W, strain mms22, hits give low values",0.958
same,normalized growth,"S. cerevisiae deletion strains, locus YLR330W, strain CHS5, hits give low values",0.988
same,normalized growth,"S. cerevisiae deletion strains, locus YLR342W, strain FKS1 (second series), hits give low values",1.01
same,normalized growth,"S. cerevisiae deletion strains, locus YLR342W, strain FKS1, hits give low values",1.01
same,normalized growth,"S. cerevisiae deletion strains, locus YLR357W, strain rsc2, hits give low values",1
same,normalized growth,"S. cerevisiae deletion strains, locus YLR370C, strain arc18, hits give low values",0.989
same,normalized growth,"S. cerevisiae deletion strains, locus YLR371W, strain rom2, hits give low values",0.999
same,normalized growth,"S. cerevisiae deletion strains, locus YLR384C, strain iki3, hits give low values",0.991
same,normalized growth,"S. cerevisiae deletion strains, locus YLR418C, strain cdc73, hits give low values",0.921
same,normalized growth,"S. cerevisiae deletion strains, locus YML016C, strain PPZ1, hits give low values",1
same,normalized growth,"S. cerevisiae deletion strains, locus YML032C, strain rad52, hits give low values",0.997
same,normalized growth,"S. cerevisiae deletion strains, locus YML120C, strain ndi1, hits give low values",0.991
same,normalized growth,"S. cerevisiae deletion strains, locus YML124C, strain tub3, hits give low values",1
same,normalized growth,"S. cerevisiae deletion strains, locus YMR058W, strain fet3, hits give low values",0.969
same,normalized growth,"S. cerevisiae deletion strains, locus YMR078C, strain ctf18, hits give low values",1
same,normalized growth,"S. cerevisiae deletion strains, locus YMR125W, strain sto1, hits give low values",0.997
same,normalized growth,"S. cerevisiae deletion strains, locus YMR129W, hits give low values",0.996
same,normalized growth,"S. cerevisiae deletion strains, locus YMR205C, strain PFK2, hits give low values",0.984
same,normalized growth,"S. cerevisiae deletion strains, locus YMR223W, strain ubp8, hits give low values",1
same,normalized growth,"S. cerevisiae deletion strains, locus YMR231W, strain pep5, hits give low values",1
same,normalized growth,"S. cerevisiae deletion strains, locus YMR307W, strain GAS1, hits give low values",0.998
same,normalized growth,"S. cerevisiae deletion strains, locus YNL067W, strain RPL9B, hits give low values",0.976
same,normalized growth,"S. cerevisiae deletion strains, locus YNL071W, strain lat1, hits give low values",0.992
same,normalized growth,"S. cerevisiae deletion strains, locus YNL183C, strain NPR1, hits give low values",0.97
same,normalized growth,"S. cerevisiae deletion strains, locus YNL209W, strain ssb2, hits give low values",1.01
same,normalized growth,"S. cerevisiae deletion strains, locus YNL233W, strain BNI4, hits give low values",0.966
same,normalized growth,"S. cerevisiae deletion strains, locus YNL248C, strain rpa49, hits give low values",0.968
same,normalized growth,"S. cerevisiae deletion strains, locus YNL250W, strain rad50, hits give low values",1
same,normalized growth,"S. cerevisiae deletion strains, locus YNL271C, strain bni1, hits give low values",1.01
same,normalized growth,"S. cerevisiae deletion strains, locus YNL298W, strain CLA4, hits give low values",1.01
same,normalized growth,"S. cerevisiae deletion strains, locus YNL307C, strain MCK1, hits give low values",0.999
same,normalized growth,"S. cerevisiae deletion strains, locus YNL322C, strain KRE1 (second series), hits give low values",0.997
same,normalized growth,"S. cerevisiae deletion strains, locus YNR049C, strain mso1, hits give low values",0.995
same,normalized growth,"S. cerevisiae deletion strains, locus YNR052C, strain pop2, hits give low values",1.01
same,normalized growth,"S. cerevisiae deletion strains, locus YOL006C, strain TOP1, hits give low values",0.887
same,normalized growth,"S. cerevisiae deletion strains, locus YOL012C, strain htz1",1.47
same,normalized growth,"S. cerevisiae deletion strains, locus YOL147C, strain pex11, hits give low values",1
same,normalized growth,"S. cerevisiae deletion strains, locus YOR001W, strain rrp6, hits give low values",1.01
same,normalized growth,"S. cerevisiae deletion strains, locus YOR061W, strain CKA2, hits give low values",0.985
same,normalized growth,"S. cerevisiae deletion strains, locus YOR069W, strain VPS5, hits give low values",0.997
same,normalized growth,"S. cerevisiae deletion strains, locus YOR070C, strain gyp1, hits give low values",0.999
same,normalized growth,"S. cerevisiae deletion strains, locus YOR080W, strain dia2, hits give low values",0.995
same,normalized growth,"S. cerevisiae deletion strains, locus YOR083W, strain WHI5, hits give low values",0.982
same,normalized growth,"S. cerevisiae deletion strains, locus YOR106W, strain vam3, hits give low values",0.971
same,normalized growth,"S. cerevisiae deletion strains, locus YOR136W, strain idh2, hits give low values",1.01
same,normalized growth,"S. cerevisiae deletion strains, locus YOR144C, strain elg1, hits give low values",1
same,normalized growth,"S. cerevisiae deletion strains, locus YOR184W, strain ser1, hits give low values",0.999
same,normalized growth,"S. cerevisiae deletion strains, locus YOR231W, strain MKK1, hits give low values",1
same,normalized growth,"S. cerevisiae deletion strains, locus YOR265W, strain rbl2, hits give low values",0.997
same,normalized growth,"S. cerevisiae deletion strains, locus YOR270C, strain vph1, hits give low values",0.989
same,normalized growth,"S. cerevisiae deletion strains, locus YOR290C, strain snf2, hits give low values",0.989
same,normalized growth,"S. cerevisiae deletion strains, locus YOR316C, strain cot1, hits give low values",1.01
same,normalized growth,"S. cerevisiae deletion strains, locus YPL051W, strain arl3, hits give low values",0.961
same,normalized growth,"S. cerevisiae deletion strains, locus YPL078C, strain atp4, hits give low values",1
same,normalized growth,"S. cerevisiae deletion strains, locus YPL106C, strain sse1, hits give low values",1.08
same,normalized growth,"S. cerevisiae deletion strains, locus YPL240C, strain hsp82, hits give low values",1
same,normalized growth,"S. cerevisiae deletion strains, locus YPL241C, strain CIN2, hits give low values",0.994
same,normalized growth,"S. cerevisiae deletion strains, locus YPL256C, strain CLN2, hits give low values",1.02
same,normalized growth,"S. cerevisiae deletion strains, locus YPR119W, strain clb2, hits give low values",1.01
same,normalized growth,"S. cerevisiae deletion strains, locus YPR141C, strain kar3, hits give low values",1
same,normalized growth,"S. cerevisiae deletion strains, locus YPR163C, strain tif3, hits give low values",1.01
same,normalized growth,"S. cerevisiae deletion strains, locus YPR167C, strain met16, hits give low values",1.01
same,normalized growth,"S. cerevisiae deletion strains, strain wtn01, hits give low values",0.988
same,normalized growth,"S. cerevisiae strains, strain wild type, hits give low values",0.992
